Assay results published in PubChem BioAssay AID463165 (Johns Hopkins Ion Channel Center, 2010).
Screen size: about 310,000 compounds; about 1,400 (0.45%) were called active.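 Rule for the calls: active = B-score, a plate-corrected calcium signal, over three deviations above library mean, with baseline fluorescence within five deviations of library mean; inactive = the rest.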 What follows is part of a selection rich in actives, with near analogues and random picks from the rest.

Each molecule was assayed against Regulator of G-protein signaling 4 (Homo sapiens) (UniProt P49798) (assay: blockers of RGS4 function in M3R calcium signaling – cell-based, HEK293 M3R inducible RGS4, calcium flux, primary screen (AID 463165;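 note: RGS4 expression induced by doxycycline in cells with stable M3 receptor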;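 for B-score: B-score is computed from the integrated fluorescence ratio over baseline after carbachol; higher B-score means a larger calcium signal and so more RGS4 inhibition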)). Details: Fluo-4 calcium flux, at 10 µM; B-score: active compounds read high unless noted; outcome: triggered by carbachol at its EC20 unless noted.
Sequence of Regulator of G-protein signaling 4 (Homo sapiens) (P49798 whole entry, looked up): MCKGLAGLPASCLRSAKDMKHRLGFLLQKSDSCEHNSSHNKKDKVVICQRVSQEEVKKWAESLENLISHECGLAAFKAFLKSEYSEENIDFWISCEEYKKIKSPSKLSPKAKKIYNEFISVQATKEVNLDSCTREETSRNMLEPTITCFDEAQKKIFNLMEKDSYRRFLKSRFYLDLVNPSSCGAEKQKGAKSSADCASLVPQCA
With `Cc1cccc(N2C(=O)NC(=O)/C(=C\c3cnn(-c4ccccc4)c3)C2=O)c1` the outcome was “inactive [setting not given]”.
With `Cc1cc(/C=C2/C(=O)NC(=O)N(Cc3ccco3)C2=O)c(C)n1-c1ccc(C(=O)O)cc1` the outcome was “inactive [setting not given]”.
`O=C(N/N=C/c1c(O)n(C2CC2)c(=S)[nH]c1=O)c1ccccc1` was tested, and the outcome was “inactive [setting not given]”.
With `O=C1NC(=O)N(Cc2ccco2)C(=O)/C1=C\c1cccn1CCOc1ccccc1` the outcome was “inactive [setting not given]”.
In the case of `O=c1[nH]c(O)c(C=Nc2cc(F)cc(F)c2)c(=O)[nH]1`, the outcome is reported as “inactive [setting not given]”.
`CC1CCC(N(C)C2CCN(C)CC2)CC1` (stereo not given) was tested, and the outcome was “inactive”.
In the case of `CC(C)c1ccc(OCC(=O)N2CCCN(C)CC2)cc1`, the outcome is reported as “inactive”.
For `CN(C)CC1Oc2ccccc2OC1(O)c1ccccc1` (stereo not given), the outcome was “inactive”.
With `Cc1ccc2c(c1)=C/C(=C\c1c(O)[nH]c(=O)[nH]c1=O)C(=O)N=2` the B-score was 5.31 (active).
With `O=c1[nH]c(=O)n(Cc2ccccc2)c(O)c1/C=N/Nc1c(F)c(F)c(F)c(F)c1F` the outcome was “inactive [setting not given]”.
`COC(=O)C1=C(c2ccccc2)C[C@@H]2CC[C@H]1N2C(=O)NCc1ccco1` was tested, and the outcome was “inactive”.
For `C=CC12CN(C)[C@@H]3C4CO[C@H](C[C@H]41)[C@]1(C(=O)Nc4ccccc41)[C@@H]32` (stereo not given in full), the outcome was “inactive”.
With `O=C1N=c2ccccc2=C/C1=C\c1c(O)[nH]c(=S)[nH]c1=O` the outcome was “inactive [setting not given]”.
For `O=C1NC(=O)N(c2ccccc2)C(=O)/C1=C/c1ccc([N+](=O)[O-])s1`, the B-score was 4.87 (active).
`O=C1NC(=O)N(Cc2ccco2)C(=O)/C1=C\c1ccc(-c2ccc(F)cc2)o1` was tested, and the B-score was 15.5 (active).
For `O=C1NC(=O)N(c2ccc(F)cc2)C(=O)/C1=C/c1ccc2c(c1)CCCN2Cc1ccccc1`, the outcome was “inactive [setting not given]”.
With `CC(C)(C)c1ccc(OC(=O)N2CCCCC2)cc1` the outcome was “inactive”.
With `O=C(CCNS(=O)(=O)c1ccccc1)Nc1ccc(Cl)cc1C(=O)c1ccccc1` the outcome was “inactive”.
With `O=C(N/N=C/c1c(O)n(Cc2ccccc2)c(=O)[nH]c1=O)c1ccccc1` the B-score was 5.25 (active).
For `COC(=O)CN1C(=O)C2(C(C(=O)OC)=C(N)Oc3ccccc32)C2=C1CC(C)(C)CC2=O` (stereo not given), the outcome was “inactive”.
